# Measured values from PubChem BioAssay (NCI).
# About 83,000 compounds went through this panel and 20% of them were active in at least one assay; those are over-represented in the sample as a whole.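 For each line, cells grew in 96-well plates with the test compound present at a single concentration for 48 hours.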 A number with no mark means an inactive call. Activity calls are given as the source filed them. Rule for the calls: active = growth percent below 10; inactive = the rest.
# Test system: HL-60(TB) leukemia
# Assay: NCI-60 one-dose screen, 48 h (100 = growth as untreated, 0 = no growth, -100 = all killed)
# Settings: 10 µM unless noted
row,Compound,growth
1,CN1/C(=C\C(I)C(I)C2=[N+](C)c3ccccc3C2(C)C)C(C)(C)c2ccccc21 (stereo not given),-20.1% (active)
2,C#C[C@]1(O)CC[C@H]2[C@@H]3CC=C4c5nc(Nc6ccccn6)sc5CC[C@]4(C)[C@H]3CC[C@@]21C,10.6%
3,COc1cc(/C=C2\C(=O)N(CCCOc3cc(O)c4c(=O)cc(-c5ccccc5)oc4c3)c3ccccc32)cc(OC)c1O,47.2%
4,COc1cc(C2C3=C(COC3=O)N(CCO)c3cc4c(cc32)CCC4)cc(OC)c1O (stereo not given),-8.61% (active)
5,Clc1ccc2c(N3CCN(c4ccnc(NC5CCCCC5)n4)CC3)ccnc2c1,-13.8% (active)
6,O=C(Nc1ccc(C(=O)Nc2ccc(C3=NCCCN3)cc2)cc1)Nc1ccc(C2=NCCCN2)cc1,44.2%
7,CC(C)C1(C(C)C)NC(=O)NC1=O,95.1%
8,CCC(=C(c1ccc(OCCCN(C)C)cc1)c1ccc(OCCCN(C)C)cc1)c1ccc(Cl)cc1,-55.3% (active)
9,COc1ccc(C2(Cl)c3ccccc3N(c3ccccc3)c3ccccc32)cc1,-22.3% (active)
10,CCN(CC)CCSCCCNc1c2ccc(Cl)cc2nc2ccc(OC)cc12,-35.4% (active)
11,C[C@H](NC(=O)[C@@H]1CSSC[C@@H](NC(=O)c2nc3ccccc3cc2O)C(=O)NCC(=O)N1C)c1ccccc1,-27.6% (active)
12,NNC(=O)Cc1ccccc1,73.1%
13,CC(=O)Nc1scc[n+]1Cc1ccccc1,55.3%
14,COC(=O)[C@]12CC[C@@H](C)[C@H](C)[C@@H]1C1=CC[C@@H]3[C@@]4(C)C(C=O)=C[C@@](C)(COS(C)(=O)=O)[C@@H]4C(=O)C[C@@]3(C)[C@]1(C)CC2,31.5%
15,CC(=O)NCCCS(=O)(=O)O,102%
16,C=C(C)[C@@H]1CC[C@]2(COC(C)=O)CC[C@]3(C)[C@H](CC[C@@H]4[C@@]5(C)CCCN(C(C)=O)C(C)(C)[C@@H]5CC[C@]43C)[C@@H]12,-29.2% (active)
17,COc1ccc(-c2nnc(COc3ccc(NC(=O)Nc4cc(C(F)(F)F)cc(C(F)(F)F)c4)cc3F)o2)cc1,-17.2% (active)
18,CCCCCOC(=O)c1ccccc1O,99.4%
19,COc1cc(Nc2nc3ccccc3cc2C(=O)Nc2ccc(F)c(F)c2)cc(OC)c1OC,19.8%
20,O=C(Nc1ccc(Cl)cc1F)c1cc(I)ccc1O,19.9%

row,Compound,growth
1,CNC(=O)Nc1ccc(-c2ccc3ncnc(Nc4cccc(Cl)c4)c3c2)cc1,76.2%
2,COC(=O)C(C(=O)OC)C(Br)C(Br)C(Br)c1ccccc1 (stereo not given),20.9%
3,CS(=O)(=O)Nc1cc(-c2ccc3ncnc(Nc4ccc(F)c(Cl)c4)c3c2)cnc1Cl,1.75% (active)
4,O=C1N/C(=C\c2ccccc2)c2ncccc21,117%
5,CN(CCC#N)c1ccc(/C=C2\NC(=O)NC2=O)cc1,92.2%
6,COc1ccc2c(c1)N(CCO)C1=C(C(=O)OC1)C2c1cccc(F)c1 (stereo not given),-22.7% (active)
7,COc1cc2c3c(n(CCCCNCCCn4c5c(c6cc(OC)c(OC)cc6c4=O)C(=O)c4cc6c(cc4-5)OCO6)c(=O)c2cc1OC)-c1cc2c(cc1C3=O)OCO2,93.7%
8,Cc1cc2nc3c4cc(C=O)ccc4n(CCN(C)C)c3nc2cc1C,16.9%
9,O=C(Nc1ccc(-n2ccc3c(NC(=O)c4ccccc4)nccc32)cc1)c1ccc(Cl)c(C(F)(F)F)c1,25.7%
10,NC1=Nc2ccccc2N(O)N1,88.4%
11,CC(=O)O[C@H]1CC[C@]2(C)[C@H]3CC=C4[C@@H]5[C@H](C)[C@@H](C)CC[C@]5(C(=O)NCCNCCNCCN)CC[C@@]4(C)[C@]3(C)CC[C@H]2C1(C)C,81.6%
12,O=C(Nc1ccc(-n2cc(-c3ccncc3)c(-c3ccc(O)c(Cl)c3)n2)cc1)Nc1cccc(Cl)c1Cl,78.8%
13,CCCCCc1cc[n+](CC(=O)c2ccc([N+](=O)[O-])cc2)cc1,102%
14,C=CC[P+](c1ccccc1)(c1ccccc1)c1ccccc1,4.03% (active)
15,CC(C)(C)[Si](C)(C)OC1[C@@H](CNC(N)=O)O[C@@H](n2cnc3c(NC(=O)Nc4ccccc4)ncnc32)[C@H]1O[Si](C)(C)C(C)(C)C (stereo not given in full),52%
16,CCOC(=O)/C=C1\S/C(=N\Nc2cc(=O)[nH]c3ccccc23)N(c2ccccc2)C1=O,99.1%
17,COc1cc(-c2cnc3nonc3n2)c(OC)c2c1OCO2,88.8%
18,CC(=O)Nc1ccc(C(=O)c2ccc(S(=O)(=O)Nc3ccccc3)cc2)cc1,102%
19,O=C(NC(=S)Nc1ccc(Cl)cc1)c1ccccc1,60.5%
20,Cc1ccc(S(=O)(=O)Nn2c3c(cc(-c4nc5ccccc5s4)c2=O)CCCCCC3)cc1,102%
